Measured values reported in PubChem BioAssay AID1159580 (chemical genetic matrix, 2015).
Among all 5,500 compounds or so, about 2,000 (36%) were called active. Inconclusive results (about 18%) are left out. Cut-off read from the data, not from the text of the source: active = normalized growth mostly below about 0.91 (no sharp cut-off); inconclusive = no clear call, values can overlap the other calls; inactive = mostly above about 0.92. Some of the results follow.

Experiment: chemical genetic growth profiling, strain panel (AID 1159580);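 note: tested at 20 µM; growth read once vehicle control cultures reached saturation at 30 °C; 1 = growth at the plate median or of vehicle wells; lower values mean less growth of the strain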
Details: S. cerevisiae deletion strains, growth OD

Measured: normalized growth

O=C1c2ccccc2O[C@@H](c2ccccc2)[C@@H]1NCc1ccccc1
active: locus YDL101C, strain DUN1, active compounds read low 0.905 | locus YDL132W, strain cdc53, active compounds read low 0.893 | locus YDR226W, strain ADK1, active compounds read low 0.896 | locus YFR028C, strain CDC14, active compounds read low 0.891 | locus YHR030C, strain SLT2, active compounds read low 0.677 | locus YLR113W, strain HOG1, active compounds read low 0.739 | locus YPL256C, strain CLN2, active compounds read low 0.846
inactive: locus YAR019C, strain CDC15, active compounds read low 0.915 | locus YBL105C, strain PKC1, active compounds read low 0.916 | locus YBR135W, strain CKS1, active compounds read low 0.922 | locus YBR136W, strain MEC1, active compounds read low 0.921 | locus YBR160W, strain CDC28, active compounds read low 0.922 | locus YDL017W, strain CDC7, active compounds read low 0.915 | locus YDL028C, strain MPS1, active compounds read low 0.919 | locus YDL108W, strain KIN28, active compounds read low 0.929 | locus YDL214C, strain PRR2, active compounds read low 0.867 | locus YDR052C, strain DBF4, active compounds read low 0.914 | locus YDR054C, strain cdc34, active compounds read low 0.879 | locus YDR477W, strain SNF1, active compounds read low 0.853 | locus YER123W, strain YCK3, active compounds read low 0.836 | locus YER133W, strain GLC7, active compounds read low 0.836 | locus YFL009W, strain cdc4, active compounds read low 0.894 | locus YFL029C, strain CAK1, active compounds read low 0.909 | locus YFR003C, strain YPI1, active compounds read low 0.916 | locus YFR019W, strain FAB1, active compounds read low 0.894 | locus YGR040W, strain KSS1, active compounds read low 0.85 | locus YGR052W, strain FMP48, active compounds read low 0.856 | locus YGR092W, strain DBF2, active compounds read low 0.844 | locus YHR079C, strain IRE1, active compounds read low 0.839 | locus YHR082C, strain KSP1, active compounds read low 0.906 | locus YHR205W, strain SCH9, active compounds read low 0.905 | locus YIL147C, strain SLN1, active compounds read low 0.915 | locus YJL095W, strain BCK1, active compounds read low 0.751 | locus YJL128C, strain PBS2, active compounds read low 0.874 | locus YJL157C, strain FAR1, active compounds read low 0.835 | locus YJR016C, strain ILV3, active compounds read low 0.906 | locus YJR066W, strain TOR1 (second series), active compounds read low 0.76 | locus YJR066W, strain TOR1, active compounds read low 0.864 | locus YKL048C, strain ELM1, active compounds read low 0.897 | locus YKL067W, strain YNK1, active compounds read low 0.89 | locus YKL101W, strain HSL1, active compounds read low 0.899 | locus YKL193C, strain SDS22, active compounds read low 0.905 | locus YKL203C, strain TOR2, active compounds read low 0.918 | locus YLR133W, strain CKI1, active compounds read low 0.89 | locus YLR403W, strain SFP1, active compounds read low 0.834 | locus YML070W, strain DAK1, active compounds read low 0.85 | locus YMR001C, strain CDC5, active compounds read low 0.899 | locus YMR205C, strain PFK2 (second series), active compounds read low 0.863 | locus YMR277W, strain FCP1, active compounds read low 0.904 | locus YNL006W, strain LST8, active compounds read low 0.915 | locus YNL020C, strain ARK1, active compounds read low 0.88 | locus YNL161W, strain CBK1, active compounds read low 0.903 | locus YNL183C, strain NPR1, active compounds read low 0.92 | locus YNL207W, strain RIO2, active compounds read low 0.89 | locus YNL222W, strain SSU72, active compounds read low 0.923 | locus YNL307C, strain MCK1 (second series), active compounds read low 0.895 | locus YOL078W, strain AVO1, active compounds read low 0.903 | locus YOL136C, strain PFK27, active compounds read low 0.863 | locus YOR061W, strain CKA2, active compounds read low 0.849 | locus YOR119C, strain RIO1, active compounds read low 0.89 | locus YOR231W, strain MKK1, active compounds read low 0.887 | locus YOR329C, strain SCD5, active compounds read low 0.911 | locus YPL031C, strain PHO85, active compounds read low 0.841 | locus YPL153C, strain RAD53, active compounds read low 0.846 | locus YPL204W, strain HRR25, active compounds read low 0.825 | locus YPL209C, strain IPL1, active compounds read low 0.918 | locus YPR025C, strain CCL1, active compounds read low 0.922 | locus YPR106W, strain ISR1, active compounds read low 0.909 | locus YPR111W, strain DBF20, active compounds read low 0.911 | strain NNK1, active compounds read low 0.891 | strain TSCII, active compounds read low 0.885
